Laboratory results taken from PubChem BioAssay (Tox21).
Records with an inconclusive call do not appear. Activity calls are given as the source filed them. Calls follow the shape of the full dose curve.

Columns and labels:
[1] = biological target: Acetylcholinesterase (Homo sapiens) (UniProt P22303); test: Acetylcholinesterase (AChE) small molecule antagonists: colormetric cell-based qHTS assay (AID 1347395); settings: SH-SY5Y cells AChE activity, colorimetric (Ellman); series mostly up to 115 µM; also: nearly all actives have a fitted effect of over 30% in size
Chain of Acetylcholinesterase (Homo sapiens) (P22303 whole entry, looked up): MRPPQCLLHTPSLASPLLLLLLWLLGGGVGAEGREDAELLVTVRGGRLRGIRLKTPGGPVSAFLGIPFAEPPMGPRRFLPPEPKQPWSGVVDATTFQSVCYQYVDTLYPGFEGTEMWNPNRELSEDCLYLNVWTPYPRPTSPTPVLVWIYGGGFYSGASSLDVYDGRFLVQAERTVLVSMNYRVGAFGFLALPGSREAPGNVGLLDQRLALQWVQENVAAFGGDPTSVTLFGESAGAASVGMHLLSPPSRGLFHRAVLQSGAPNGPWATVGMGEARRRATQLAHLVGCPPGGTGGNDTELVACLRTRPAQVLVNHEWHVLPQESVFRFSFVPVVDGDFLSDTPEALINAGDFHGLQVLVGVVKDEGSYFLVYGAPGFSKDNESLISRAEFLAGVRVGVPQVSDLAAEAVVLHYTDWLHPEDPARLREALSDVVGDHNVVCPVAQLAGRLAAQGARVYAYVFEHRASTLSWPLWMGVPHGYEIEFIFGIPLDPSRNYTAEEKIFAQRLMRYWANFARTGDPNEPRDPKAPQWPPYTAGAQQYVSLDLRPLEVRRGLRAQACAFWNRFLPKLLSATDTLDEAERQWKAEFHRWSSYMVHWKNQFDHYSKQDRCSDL
How it was run: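 Colorimetric read-out: DTNB detects thiocholine released when cellular AChE in SH-SY5Y cells hydrolyses acetylthiocholine. Cells attached overnight, received compound for 30 min at 37 C, then substrate mix for 90 min at 37 C.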

[2] = biological target: Acetylcholinesterase (Homo sapiens) (UniProt P22303); test: Acetylcholinesterase (AChE) small molecule antagonists: enzyme-based qHTS assay (AID 1347397); settings: Potency: AChE enzyme activity inhibition; outcome: AChE enzyme activity inhibition; series mostly up to 115 µM; also: nearly all actives have a fitted effect of over 55% in size
How it was run: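 Enzyme inhibition was scored from DTNB-detected thiocholine formed by recombinant human AChE acting on acetylthiocholine. The 30 min compound preincubation and 10 min substrate reaction were both run at room temperature, with DMSO as vehicle control.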

[3] = biological target: Acetylcholinesterase (Homo sapiens) (UniProt P22303); test: Acetylcholinesterase (AChE) small molecule antagonists: fluorescence cell-based qHTS assay (AID 1347398); settings: SH-SY5Y cells; Potency: AChE activity; outcome: AChE activity; series mostly up to 115 µM; also: nearly all actives have a fitted effect of over 50% in size
How it was run: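 Endogenous acetylcholinesterase of SH-SY5Y neuroblastoma cells is measured in situ. After overnight attachment and 30 min compound exposure, cells receive acetylthiocholine and Thiolite Green; fluorescence is read after 40 min at room temperature.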

[4] = biological target: Acetylcholinesterase (Homo sapiens) (UniProt P22303); test: Acetylcholinesterase (AChE) small molecule antagonists: enzyme-based qHTS assay with human liver microsomes (AID 1347399); settings: Potency: qHTS inhibition; outcome: qHTS inhibition; series mostly up to 115 µM; also: nearly all actives have a fitted effect of over 60% in size
How it was run: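 Recombinant human AChE (50 mU/mL in the enzyme mix) and human liver microsomes (0.25 mg/mL final) were preincubated with compound and NADPH (0.25 mg/mL final) for 30 min at 37 C. Acetylthiocholine/DTNB was then added; thiocholine was read colorimetrically after 10 min at room temperature.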
% is scaled to controls: 0 for no effect and ±100 for the full control effect.

Cc1cccc(C)c1NC(=O)c1cc(S(N)(=O)=O)c(Cl)cc1O
inactive: Potency [1] | Potency [2] | Potency [3]

CCCCCCCCCCCCC1CO1 (stereo not drawn)
inactive: Potency [1] | Potency [2] | Potency [3]

CC[C@H]1O[C@]2(CC[C@@H]1C)C[C@@H]1C[C@@H](C/C=C(\C)C[C@@H](C)/C=C/C=C3\CO[C@@H]4[C@H](O)C(C)=C[C@@H](C(=O)O1)[C@]34O)O2
inactive: Potency [1] | Potency [2] | Potency [3]

O=C1OC[C@H](Cc2cccc(O)c2)[C@H]1Cc1cccc(O)c1
inactive: Potency [1] | Potency [2] | Potency [3]

O=C(O)c1cccnc1Nc1cccc(C(F)(F)F)c1
inactive: Potency [1] | Potency [2] | Potency [3]

CN1[C@@H]2CC[C@H]1CC(NC(=O)n1c(=O)[nH]c3ccccc31)C2 (stereo partly drawn)
inactive: Potency [1] | Potency [2] | Potency [3]

Brc1cc2ccccc2c2ccccc12
inactive: Potency [1] | Potency [2] | Potency [3]

N#CCCOCCC#N
inactive: Potency [1] | Potency [2] | Potency [3]

CCOC(=O)[C@H](CCc1ccccc1)N[C@@H](C)C(=O)N1Cc2cc(OC)c(OC)cc2C[C@H]1C(=O)O
inactive: Potency [1] | Potency [2] | Potency [3]

BrC/C=C/CBr
inactive: activity, negative = inhibition [1] 1.18% [at 23.6 µM] | activity change, negative = inhibition [2] 2.59% [at 23.6 µM] | activity change, negative = inhibition [3] 7.15% [at 23.8 µM] | activity change, negative = inhibition [4] -2.1% [at 23.6 µM]

C=C(C)C(=O)OCCC[Si](Cl)(Cl)Cl
inactive: Potency [1] | Potency [2] | Potency [3] | Potency [4]

O=C(/N=N/C(=O)OCc1ccccc1)OCc1ccccc1
inactive: Potency [1] | Potency [2] | Potency [3]

O=C(O)/C=C/c1ccccc1
inactive: Potency [1] | Potency [2] | Potency [3] | Potency [4]

CCCCCCCCCCCBr
inactive: Potency [1] | Potency [2] | Potency [3] | Potency [4]

CC(C)(C)N(CCO)CCO
inactive: Potency [1] | Potency [2] | Potency [3]

CCOC(=O)CC#N
inactive: Potency [1] | Potency [2] | Potency [3] | Potency [4]

CC12CC3CC(C)(C1)CC(N)(C3)C2
inactive: Potency [1] | Potency [2] | Potency [3]

O=S1OCCO1
inactive: Potency [1] | Potency [2] | Potency [3] | Potency [4]

CC1CCc2c(N3CCC(O)CC3)c(F)cc3c(=O)c(C(=O)O)cn1c23 (stereo not drawn)
inactive: Potency [1] | Potency [2] | Potency [3] | Potency [4]

COc1c(Br)cc(Br)c(C)c1Br
inactive: Potency [1] | Potency [2] | Potency [3]

CCCCCCC(=O)OCC
inactive: Potency [1] | Potency [2] | Potency [3]

O=C(OCCN1CCOCC1)c1cccnc1Nc1cccc(C(F)(F)F)c1
inactive: Potency [1] | Potency [2] | Potency [3]

COc1ccc(NS(=O)(=O)c2ccc(N)cc2)nn1
inactive: Potency [1] | Potency [2] | Potency [3]

O=C(O)/C=C/c1ccc(O)c(O)c1
inactive: Potency [1] | Potency [2] | Potency [3] | Potency [4]

CC(=O)OCC(C)OC(C)=O (stereo not drawn)
inactive: Potency [1] | Potency [2] | Potency [3]

CCCCNCCCC
inactive: Potency [1] | Potency [2] | Potency [3] | Potency [4]

CCCC(=O)OCC
inactive: Potency [1] | Potency [2] | Potency [3]

Cc1ccccc1N1C(=O)c2cc(S(N)(=O)=O)c(Cl)cc2NC1C (stereo not drawn)
inactive: Potency [1] | Potency [2] | Potency [3]

C[C@H](N)C(=O)N[C@@H](C)C(=O)NC1[C@H]2CN(c3nc4c(cc3F)c(=O)c(C(=O)O)cn4-c3ccc(F)cc3F)C[C@@H]12 (stereo partly drawn)
inactive: outcome [1] | outcome [2] | outcome [3] | outcome [4]

COC(=O)CC(C)=O
inactive: Potency [1] | Potency [2] | Potency [3]

C[N+](C)(CCOc1ccccc1)Cc1cccs1
inactive: Potency [1] | Potency [2] | Potency [3]

CCCCCCCCCCCCCC=O
inactive: activity, negative = inhibition [1] 1.02% [at 10.5 µM] | activity change, negative = inhibition [2] 0.138% [at 10.5 µM] | activity change, negative = inhibition [3] 1.81% [at 10.5 µM]

Cc1ccccc1N=C(N)N=C(N)N
inactive: Potency [1] | Potency [2] | Potency [3] | Potency [4]

NCCCN1CCOCC1
inactive: Potency [1] | Potency [2] | Potency [3] | Potency [4]

CCCC(=O)OC(=O)CCC
inactive: Potency [1] | Potency [2] | Potency [3] | Potency [4]

C=CC/C=C/C/C=C/C/C=C/C
inactive: Potency [1] | Potency [2] | Potency [3]

CCCCOCC
inactive: Potency [1] | Potency [2] | Potency [3]

C(=C\c1ccccc1)/c1ccccc1
inactive: Potency [1] | Potency [2] | Potency [3] | Potency [4]

CCC(C)C(=O)OC (stereo not drawn)
inactive: Potency [1] | Potency [2] | Potency [3] | Potency [4]

COc1cc(Cl)c(OC)cc1N
inactive: Potency [1] | Potency [2] | Potency [3] | Potency [4]

Oc1cccc2c(O)cccc12
inactive: Potency [1] | Potency [2] | Potency [3] | Potency [4]

CCOC(=O)CS
inactive: Potency [1] | Potency [2] | Potency [3] | Potency [4]

CC(=O)NC1(c2cccc(F)c2)CCN(CC[C@@]2(c3ccc(Cl)c(Cl)c3)CN(c3ccccc3)C(=O)CO2)CC1
inactive: Potency [1] | Potency [2] | Potency [3] | Potency [4]
